Each structure is given as a SMILES string. Out of some 370,000 compounds screened, about 2,300 (0.62%) were called active. The sample holds actives, similar compounds and a random draw of the others, so the mix is not that of the screen. Values without a mark were called inactive.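 Rule for the calls: active = lowest replicate activation of at least 40%, so every replicate reaches that level; inactive = the rest.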

The nature of this test: GLuc luminescence reporter in INS-1E cells, primary screen for activators of glucose-dependent secretion of insulin (AID 743287).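 Note: 0% = median of neutral control wells and 100% = median of IBMX positive control wells.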 Conditions: INS-1E GLuc reporter insulin secretion, 2-3 h, at 16.6 µM, active compounds read high.
`COc1ccc(CN2CC[C@H]3C=CC[C@@H](C(=O)N4CCOCC4)[C@H]3C2=O)cc1OC`: the activation is 9.86%.

Take `COCC(=O)Nc1ccc2c(c1)OC[C@@H](C)N(Cc1ccccc1C(=O)O)C[C@@H](C)[C@H](OC)CN(C)C2=O`: the activation is 4.87%.

As to `CC(C)C#Cc1ccc([C@H]2[C@@H](C#N)N(C(=O)CN(C)C)[C@H]2CO)cc1`, the activation is 1.29%.

As to `COc1cccc(C#Cc2ccc([C@@H]3[C@H]4CN(C(=O)Cc5ccccc5)CC(=O)N4[C@H]3CO)cc2)c1`, the activation is 6.19%.

For `c1ccc(CCN2CN=C(Nc3nc4ccccc4o3)NC2)cc1`, the activation is -24.2%.

For the compound `C[C@@H]1CN([C@@H](C)CO)C(=O)c2cccc(N(C)C)c2O[C@H]1CN(C)S(=O)(=O)c1cccs1`, the activation was 4.92%.

For the compound `COc1ccc(-c2cc(NC=O)c3ncc(-c4ccccc4)n3c2)cc1OC`, the activation is 2.43%.

As for `O=C(C[C@H]1C=C[C@H](NC(=O)Nc2cc(F)ccc2F)[C@@H](CO)O1)NCc1ccccn1`, the activation was 2.32%.

Consider `CC(C)NC(=O)Nc1ccc2c(c1)CC(=O)N(C)C[C@@H](C)[C@@H](CN(C)C(=O)OC(C)(C)C)O2`, for which the activation was 9.38%.

As to `NC(Cc1ccc(F)cc1)c1csc(Nc2nncc3ccccc23)n1` (stereo not drawn), the activation was -32.2%.

Take `O=C(COc1cccc2c1CCNC2=O)NC1CCCCC1`: the activation is 44.9% (active).

In the case of `CN1C(=O)c2cc(NS(C)(=O)=O)ccc2OC[C@H]2O[C@H](CC(=O)NCc3ccccc3)CC[C@H]21`, the activation was 4.81%.

With `C[C@@H]1CN(C)C(=O)c2cccc(N(C)C)c2O[C@H]1CN(C)S(C)(=O)=O`, the activation was 23.8%.

Take `CCC(=O)Nc1ccc2c(c1)C(=O)N(C)C[C@@H](OC)[C@H](C)CN(Cc1cccnc1)[C@@H](C)CO2`: the activation was -1.44%.

For the compound `CNC(=O)C[C@H]1CC[C@@H]2[C@H](COc3ccc(NC(=O)C(C)C)cc3C(=O)N2C)O1`, the activation was 4.65%.

Take `O=C(NCC[C@@H]1CC[C@H](NC(=O)C2CCCCC2)[C@@H](CO)O1)Nc1ccc(Cl)cc1`: the activation was -11.1%.

Take `COCC(=O)N(C)C[C@H]1Oc2cc(Br)ccc2S(=O)(=O)N([C@H](C)CO)C[C@H]1C`: the activation was 46.1% (active).

Take `CO[C@H]1CN(C)C(=O)c2cc(NS(C)(=O)=O)ccc2OC[C@@H](C)N(C(=O)NC(C)C)C[C@@H]1C`: the activation is 8.6%.

Turning to `CCCC#Cc1ccc2c(c1)O[C@H](CN(C)C(=O)C1CCCCC1)[C@H](C)CN([C@H](C)CO)S2(=O)=O`, the activation is -12.4%.

As to `CCCc1cc(=O)n2[nH]c(C)c(-c3ccc(Cl)cc3)c2n1`, the activation was 43.7% (active).

With `C[C@@H]1CN([C@@H](C)CO)S(=O)(=O)c2ccc(Br)cc2O[C@@H]1CN(C)C(=O)CN(C)C`, the activation is 21.4%.

`COCC(=O)N(C)C[C@H]1Oc2cc(C#CC3CCCC3)ccc2S(=O)(=O)N([C@H](C)CO)C[C@@H]1C`: the activation was -6.72%.

On to `COc1ccc(NC(=O)Nc2cccc3c2O[C@H](CN(C)Cc2ccc(Cl)c(Cl)c2)[C@H](C)CN([C@@H](C)CO)C3=O)cc1`, for which the activation is -19%.

`NC(Cc1ccccc1)c1csc(Nc2cc(Oc3ccccc3)ncn2)n1` (stereo not drawn): the activation is -24.7%.

As to `C[C@@H]1CN([C@@H](C)CO)C(=O)c2cccc(NC(=O)Nc3cccc4ccccc34)c2O[C@@H]1CN(C)CC1CC1`, the activation was 21.1%.

Take `COC(=O)C1=C(C)NC(=S)NC1c1ccc(OCC(=O)N2CC(C)OC(C)C2)c(OC)c1` (stereo not drawn): the activation was 8.95%.

As to `CCCCCc1c(Cc2ccccc2)ncn1CCc1ccccc1OC`, the activation is 70% (active).

As for `COc1cccc(-n2nc(C(=O)N3CCN(Cc4ccccc4)CC3)c3ccccc3c2=O)c1`, the activation is -2.64%.

Regarding `CC1(C(=O)NS(=O)(=O)c2ccccc2)CCN1C(=O)C1CCCCC1` (stereo not drawn), the activation was 4.33%.

As to `CCOc1ccc(CCNC(=O)COC(=O)CCS(=O)(=O)c2ccc(C)cc2)cc1OCC`, the activation is 54.2% (active).

Take `C[C@H](CO)N1C[C@H](C)[C@@H](CN(C)S(=O)(=O)c2cccc(F)c2)Oc2ncc(-c3cccc(F)c3)cc2C1=O`: the activation is 3.46%.

On to `CCOc1ccc(CCNC(=O)COC(=O)C2CCN(S(=O)(=O)c3ccccc3)CC2)cc1OCC`, for which the activation was 22%.

In the case of `CCOC(=O)c1c(NC(=O)C2CCN(S(=O)(=O)c3ccc(Cl)cc3)CC2)sc2c1CCCC2`, the activation was -4.47%.

As to `CO[C@H]1CN(C)C(=O)c2cc(NS(=O)(=O)c3ccccc3C)ccc2OC[C@@H](C)NC[C@@H]1C`, the activation was 2.17%.

In the case of `COCc1ccc(CN2CCC(Oc3ccc(C(=O)NCc4ccccn4)cc3)CC2)o1`, the activation was 2.23%.

On to `CC1CN(Cc2ccco2)C(=S)N(c2ccccc2)C1=O` (stereo not drawn), for which the activation was 10.7%.

Consider `CCCN1Cc2cccc(C(=O)NCc3ccccc3)c2C1=O`, for which the activation was 72.4% (active).

In the case of `CO[C@H]1CN(C)C(=O)c2ccc(NC(=O)C3CCCC3)cc2OC[C@H](C)N(C(=O)CC2CC2)C[C@@H]1C`, the activation was 8.95%.

As to `CN(C)CCNC(=O)c1cccc(-c2cnc3c(NC=O)cc(-c4cccc(C(F)(F)F)c4)cn23)c1`, the activation was 52.7% (active).

As to `Cc1ccc(S(=O)(=O)N(C)C[C@H]2Oc3c(NS(=O)(=O)c4ccc(Cl)cc4)cccc3C(=O)N([C@H](C)CO)C[C@@H]2C)cc1`, the activation was 11.6%.

For `COc1ccc(CN(C)C[C@H]2OCCCC[C@H](C)Oc3ccc(NS(=O)(=O)c4ccc(C)cc4)cc3C(=O)N([C@@H](C)CO)C[C@H]2C)cc1`, the activation is -29.4%.

Take `CCOc1ccc(C(C)=O)cc1COC(=O)CN1C(=O)NC2(CCCC2)C1=O`: the activation was 241% (active).

For the compound `Cc1cc(N/C=C\C(=O)c2ccc(Cl)c(Cl)c2)no1`, the activation is 76.1% (active).

For `O=C1[C@H](Cc2ccc(C(F)(F)F)cc2)CCn2nncc2COC[C@@H]2CCCCN12`, the activation is 1.36%.

In the case of `O=C(O)CCCCCCCCCC[n+]1ccccc1`, the activation was 91.6% (active).

For `CCOC(=O)c1oc2ccccc2c1NC(=O)c1cccs1`, the activation is 77.1% (active).

For the compound `CN1C(=O)c2cc(NC(=O)c3ccno3)ccc2OC[C@H]2O[C@@H](CC(=O)NCC(F)(F)F)CC[C@@H]21`, the activation is 19.2%.

For the compound `Cc1ccc(CNC(=O)c2ccccc2CCc2ccccc2)cc1`, the activation was -27.9%.

The values above are taken from PubChem BioAssay AID743287 (Broad Institute, 2014).
